“And” between values parts separate entries of the source, which are not always exact repeats. Equal values may be shown once. Compounds without any hit were thinned out: in the full panel of roughly 83,000, 20% have a hit.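 Single-concentration screen, 48 h exposure, 96-well plates. Endpoint: percent growth. Below 10 = active.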 The source made the active and inactive calls.
The molecules below were run on HL-60(TB) leukemia (assay: NCI-60 one-dose screen, 48 h (100 = growth as untreated, 0 = no growth, -100 = all killed)). Details: 10 µM unless noted.

Compound	growth
CCN(CC)CCNC(=O)n1cc(-c2ccncc2)c(-c2cc(Cl)cc(OC)c2)n1	78% (inactive)
O=C(CCc1nnc(CN(c2ccccc2)c2ccccc2)o1)c1nc2ccccc2[nH]1	84.1% (inactive)
N#CC(C#N)N=Nc1ccc(Br)cc1	-10.7% (active)
O=[N+]([O-])c1ccc(S(=O)(=O)N2CCN(C3=NS(=O)(=O)c4ccccc4N3c3ccccc3)CC2)cc1	96.7% (inactive)
Cc1ccc(C(O)C2=CC(=O)c3ccccc3C2=O)cc1 (stereo not given)	92.1% (inactive)
NC(=O)c1c(NC(=O)c2ccc(OCC3CCCO3)cc2)sc2c1CCCC2 (stereo not given)	53.8% (inactive)
Cc1ccc(NCCN2CCCCC2)c2c(=O)c3ccccc3sc12	1.52% (active)
CN1CCN(C2CCN(C(=O)Nc3cc(Oc4ccc(NC(=O)C5(C(=O)Nc6ccc(F)cc6)CC5)c(F)c4)ccn3)CC2)CC1	-44.7% (active) and 121% (inactive)
O=[N+]([O-])c1ccc(NS(=O)(=O)c2ccccc2)c2ccccc12	21.2% (inactive)
OCCN(CCO)c1ccc2ccccc2c1	87.9% (inactive)
Cc1sc2c(c1C)c(=O)nc1c(-c3nc4ccccc4s3)n[nH]n12	98.3% (inactive)
COC(=O)C(CSC(c1ccccc1)(c1ccccc1)c1ccccc1)NC(=O)C(CC(N)=O)NC(=O)OCc1ccccc1 (stereo not given)	-7.75% (active)
O=C(c1ccc(Cl)cc1)N1CCN(c2ccnc3cc(Cl)ccc23)CC1	102% (inactive)
CC1(C)OC(=O)CC1=O	91.5% (inactive)
COc1ccc(/C=C/c2nc(-c3n[nH]c(=O)n3-c3ccccc3)c3ccccc3n2)cc1	97.1% (inactive)
C[N+]1(CCC[N+]2(C)C[C@@H]3[C@H](C2)[C@@H]2C=C[C@H]3C2)CCOCC1 (stereo not given in full)	122% (inactive)
CC(=O)Nc1ccc(Sc2ccc(NC(C)=O)cc2)cc1	73.1% (inactive)
S=c1ccc2ccccc2[nH]1	85.3% (inactive) and 97.6% (inactive)
c1ccc(CO[C@H]2CO[C@H]3[C@@H]2OC[C@H]3OCc2ccccc2)cc1	88.4% (inactive)
NC(N)=NN=C(c1ccccc1)c1ccccc1	-8.59% (active)

Compound	growth
Nc1ncnc2c1C(c1ccccc1)c1ccc3ccccc3c1O2 (stereo not given)	82.4% (inactive)
O=C1C=CC(=O)N1c1ccccn1	55.7% (inactive)
COc1ccc(-c2cn(-c3ccccc3)c(-c3ccccc3)n2)cc1OC	8.37% (active)
COc1ccccc1NC(=O)Cn1cc(CN2CCN(c3ccnc4cc(Cl)ccc34)CC2)nn1	131% (inactive)
COc1cccc(-c2nnc(COc3ccc(-c4nc5ccc(C)cc5[nH]4)cc3OC)o2)c1	-56.2% (active)
CCCCN1C(=O)/C(=c2\sc3n(c2=O)C2C(NN=3)N(CC)C(=O)N2CC)c2ccccc21 (stereo not given)	-52.2% (active)
Cc1ccc2c(N/N=C\c3ccco3)cc(C)nc2n1	-53.3% (active)
CCCCCCCCCCCCCCCCNC(=S)N/N=C/c1ccc(O)cc1O	49.9% (inactive)
CSC1=NC(=Nc2c(C)cccc2C)C2(CCC(C(C)(C)C)CC2)N1c1ccc(Cl)cc1 (stereo not given)	53.4% (inactive)
CSc1nc2sc3c(c2c(=O)n1-c1ccc([N+](=O)[O-])cc1)CCCCC3	97.7% (inactive)
O=C(Nc1cccc(Cl)c1)c1cc([N+](=O)[O-])ccc1O	44.4% (inactive)
COc1ccc(SC2c3cc(OC)c(OC)cc3Oc3nc(N)c(C#N)c(N)c32)cc1 (stereo not given)	-51.5% (active)
COc1cc(-c2nnc(-c3c(-c4ccc(F)cc4)nc4ccccn34)o2)cc(OC)c1OC	102% (inactive)
O=S(=O)(NCCNc1cc(-c2cn(-c3ccccc3)nc2-c2cccc(O)c2)ccn1)c1ccc(Br)cc1	11.1% (inactive)
O=C(Nc1ccc(Br)cc1)Nc1ccccc1Cl	70.7% (inactive)
COc1cc(-c2nn(-c3cccc(NC(=O)NCCNC(=O)c4ccccc4)c3)cc2-c2ccncc2)ccc1Cl	-8.76% (active)
Oc1ccccc1/C=N\NC(=S)N/N=C/c1ccccc1O	-7.82% (active) and 18.6% (inactive)
CC(=O)C1CCC2C3CC=C4CC(SC(=N)N)CCC4(C)C3CCC12C (stereo not given)	-17.6% (active)
Nc1nc(N)c2cc(Sc3ccc(Cl)cc3)ccc2n1	27.5% (inactive)
Nc1ccc(N=Nc2ccc(O)cc2)c(N)n1	37% (inactive)
